Among the data in PubChem BioAssay (NCI) are growth inhibition values, retold here.

The structures appear in SMILES notation. About 79,000 compounds went through this panel and 15% of them were active in at least one assay; those are over-represented in the sample as a whole. Values without a mark were called inactive. The source made the active and inactive calls. Rule as the data show it: active = growth inhibition above about 70%; inactive = the rest.

Test [1] can be described thus: NCI Yeast Anticancer Drug Screen. Data for the rad50 strain (AID 155).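 Also: 0% = growth of vehicle-only cultures of the same strain.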 The conditions noted are these: S. cerevisiae rad50 strain growth inhibition; at 50.0 µM; active compounds read high. An outline of the steps: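 Cells are treated with compound, grown, and their growth is then scored against vehicle-only cultures of the same repair-deficient yeast strain.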
Test [2] is described as follows: NCI Yeast Anticancer Drug Screen. Data for the mec2-1 strain (AID 157). The conditions noted are these: S. cerevisiae mec2-1 strain, at 50.0 µM, active compounds read high. An outline of the steps: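 Vehicle-treated cultures served as reference for growth inhibition of compound-exposed mec2-1 yeast.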
Test [3] in a line: NCI Yeast Anticancer Drug Screen. Data for the sgs1 mgt1 strain (AID 161).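 Also: 0% = growth of cultures given vehicle only.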 Particulars: S. cerevisiae sgs1 mgt1 strain, at 50.0 µM, active compounds read high. The procedure, abridged: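 Genetically altered yeast, compound exposure, growth inhibition relative to vehicle.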
Test [4] in a line: NCI Yeast Anticancer Drug Screen. Data for the cln2 rad14 strain (AID 165).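 Also: 0% = growth equal to vehicle treated cultures.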 Particulars: S. cerevisiae cln2 rad14 strain, at 50.0 µM, active compounds read high. The procedure, abridged: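 Each compound was tested on cln2 rad14 yeast. Inhibition of growth was calculated against vehicle-exposed controls.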
Test [5] is described as follows: NCI Yeast Anticancer Drug Screen. Data for the bub3 strain (AID 167). The conditions noted are these: S. cerevisiae bub3 mutant strain, at 50.0 µM, active compounds read high. The procedure, abridged:
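Part of a panel of yeast mutants defective in DNA damage repair or cell cycle regulation. Each strain is grown with compound, and inhibition is calculated relative to solvent-treated cultures.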

A short description of test [6]: NCI Yeast Anticancer Drug Screen. Data for the mlh1 rad18 strain (AID 175). Particulars: S. cerevisiae mlh1 rad18 strain growth inhibition; at 50.0 µM; active compounds read high. The procedure, abridged:
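Vehicle-treated cultures served as the reference for growth inhibition in a yeast strain carrying DNA damage repair alterations exposed to each compound.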

Turning to `CC(C)C1=CC(=O)C(C)(C2=NC(C)(C)CO2)c2ccccc21` (stereo not given), the growth inhibition in test [1] was -0.1%; in test [2], -9.35%; in test [3], 4.4%; in test [4], 22.7%; in test [5] it was -10.5%; in test [6] it was 5.3%.
For the compound `COc1ccc(C(=O)CC(=O)CCC(=O)Nc2ccc(Cl)cc2Cl)cc1`, the growth inhibition in test [1] is 26.4%; in test [2] it was 19.1%; in test [3], 20.9%; in test [4] it was 19.8%; in test [5] it was 8.2%; in test [6], 7.75%.
As for `O=C(CCCC(=O)N/N=C/c1cccc([N+](=O)[O-])c1)N/N=C\c1cccc([N+](=O)[O-])c1`, the growth inhibition in test [1] is 26.6%; in test [2], 21.9%; in test [3], 5.1%; in test [4], 26.8%; in test [5] it was 2.45%; in test [6] it was 26.1%.
As to `CCN(CC)C(=S)SCCC(N)=O`, the growth inhibition in test [1] was -12.4%; in test [2], -13.8%; in test [3], -2.8%; in test [4], 9.15%; in test [5], -1.25%; in test [6] it was -0.65%.
In the case of `Nc1nc(N)nc(C2CC3C=CC2C3)n1` (stereo not given), the growth inhibition in test [1] is -1.55%; in test [2], -13.9%; in test [3], -4.4%; in test [4] it was -10%; in test [5], 2.1%; in test [6], -0.95%.
Consider `COC(=O)N/N=C(/C)c1ccco1`, for which the growth inhibition in test [1] was 8.75%; in test [2], 27.9%; in test [3] it was 3.55%; in test [4] it was 1.55%; in test [5], 14.8%; in test [6], 16.2%.
On to `CCCC(O)C(C)C(O)CC` (stereo not given), for which the growth inhibition is -9.85% in test [1]; -30.4% in test [2]; -22.2% in test [3]; -3.45% in test [4]; 1.4% in test [5]; -1.45% in test [6].
For the compound `Clc1nc2ccccc2s1`, the growth inhibition in test [1] is -32.4%; in test [2] it was -5.2%; in test [3] it was -24.8%; in test [4], -38%; in test [5], -21.1%; in test [6], 3.2%.
As for `C#CC1(O)CCC2[C@@H]3CCc4cc(Oc5nc(F)nc(-c6c7ccccc7cn6C)n5)ccc4C3CC[C@@]21C` (stereo not given in full), the growth inhibition in test [1] was 37.5%; in test [2], 25.3%; in test [3], 1.4%; in test [4], 5.05%; in test [5] it was 32.6%; in test [6] it was 42.8%.
As for `CCO/C=C1/N=C(c2cc([N+](=O)[O-])cc([N+](=O)[O-])c2C)OC1=O`, the growth inhibition in test [1] was 10.6%; in test [2] it was 6.85%; in test [3], -6.45%; in test [4], -58.2%; in test [5] it was -35%; in test [6], 15.1%.
Consider `Cc1cccc2c1c1ccc3c(c1n2C)C(=O)C=CC3=O`, for which the growth inhibition in test [1] is 5.05%; in test [2], -12.4%; in test [3] it was 4.6%; in test [4], 18.6%; in test [5] it was -11.2%; in test [6] it was -5%.
Consider `COc1ccc(S(=O)c2coc3ccccc3c2=O)cc1` (stereo not given), for which the growth inhibition in test [1] was 32.4%; in test [2] it was -9.05%; in test [3], 28.1%; in test [4] it was 14.7%; in test [5] it was 28.1%; in test [6] it was 20.9%.
For the compound `NS(=O)(=O)c1ccc(C(=O)O)s1`, the growth inhibition is -12.1% in test [1]; -11.2% in test [2]; -10.3% in test [3]; -11% in test [4]; 11.6% in test [5]; -18.1% in test [6].
Consider `CC[n+]1ccnc2ccccc21`, for which the growth inhibition in test [1] was -11.6%; in test [2] it was -8%; in test [3], -1.35%; in test [4], -7.9%; in test [5], 11.6%; in test [6], 14%.
Regarding `COC1OCC(O)C(O)C1OC` (stereo not given), the growth inhibition in test [1] is -11%; in test [2], -13.4%; in test [3], -16.2%; in test [4], -25.1%; in test [5] it was -8.55%; in test [6] it was -19.1%.
On to `C=CCc1cccc(C)c1O`, for which the growth inhibition was 18.9% in test [1]; -16.1% in test [2]; 20.4% in test [3]; 13.6% in test [4]; -2.6% in test [5]; 20.3% in test [6].
For `Nc1ccc(Cl)cc1Cl`, the growth inhibition is -28.3% in test [1]; -7.1% in test [2]; -33.5% in test [3]; -34% in test [4]; -0.1% in test [5]; -21.3% in test [6].
As to `CN(C)CCSCC(=O)N1c2ccccc2Sc2ccccc21`, the growth inhibition is -7.7% in test [1]; -8.5% in test [2]; -5.8% in test [3]; -41.2% in test [4]; 3% in test [5]; -4.8% in test [6].
Turning to `COC(=O)c1ccccc1N=Cc1cc(Cl)ccc1O`, the growth inhibition in test [1] is 21.5%; in test [2], 23.1%; in test [3], 35.9%; in test [4] it was 6.1%; in test [5], 19.6%; in test [6], 88.2% (active).
For the compound `CC1C2(C)OC(=N)C(C#N)(C(c3ccccc3)O2)C1(C#N)C#N` (stereo not given), the growth inhibition was 8.7% in test [1]; -5.15% in test [2]; -13.4% in test [3]; 6.25% in test [4]; -3.2% in test [5]; -23.6% in test [6].
